The text below walks through data of PubChem BioAssay (NCATS).

Experiment [1] deals with Cellular tumor antigen p53 (Homo sapiens) (UniProt P04637). Kind of experiment: Primary qHTS for small molecule compounds that upregulate eGFP-tagged delta133p53alpha (in N-terminal) cells. (AID 2060322). Also: nearly all actives have a fitted effect of over 75% in size. Also: potency is read from the fitted curve at half-maximal effect.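 As to activation: cells pre-induced with doxycycline then dosed without doxycycline; series mostly up to about 56 µM; 0% = DMSO vehicle and 100% = reference activator.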 The settings on record: NCI-H358 eGFP-delta133p53alpha fluorescence, 24 h; activation: active compounds read high. The method, boiled down: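 NCI-H358 cells pre-induced 24 h with 10 ng/ml doxycycline for eGFP-delta133p53alpha, plated dox-free and exposed 24 h at 37C to titrated compounds. Fixed, Hoechst-stained; gated GFP peak intensity by laser scanning cytometry, normalized to DMSO (0%) and 57.5 uM 5-azacytidine (100%).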

The target of experiment [2] is Aldehyde dehydrogenase, mitochondrial (Homo sapiens) (UniProt P05091). Kind of experiment: qHTS for Inhibitors of the Aldehyde Dehydrogenase Family (ALDH2) Primary screen (AID 2061308).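 Also: plate controls were vehicle for no effect and reference inhibitor for full effect; nearly all actives have a fitted effect of over 55% in size.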
Experiment [3] deals with Retinaldehyde dehydrogenase 3 (Homo sapiens) (UniProt P47895). Description: qHTS for Inhibitors of the Aldehyde Dehydrogenase Family (ALDH1A3) Primary screen (AID 2061315).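 Also: plate controls were DMSO vehicle for no effect and reference inhibitor for full effect.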

SMILES strings stand for the structures. Records with an inconclusive call do not appear. A number with no mark means an inactive call. Active and inactive are the calls of the source. Calls follow the shape of the dose curve; as a rule, active = well fitted curve in the direction sought with a large enough effect; inconclusive = small, poorly fitted or top-dose-only effect, or another doubt; inactive = no such curve, though single readings can be large; an effect the other way counts as inactive or inconclusive.

Cellular tumor antigen p53 (Homo sapiens), sequence (P04637 whole entry, looked up): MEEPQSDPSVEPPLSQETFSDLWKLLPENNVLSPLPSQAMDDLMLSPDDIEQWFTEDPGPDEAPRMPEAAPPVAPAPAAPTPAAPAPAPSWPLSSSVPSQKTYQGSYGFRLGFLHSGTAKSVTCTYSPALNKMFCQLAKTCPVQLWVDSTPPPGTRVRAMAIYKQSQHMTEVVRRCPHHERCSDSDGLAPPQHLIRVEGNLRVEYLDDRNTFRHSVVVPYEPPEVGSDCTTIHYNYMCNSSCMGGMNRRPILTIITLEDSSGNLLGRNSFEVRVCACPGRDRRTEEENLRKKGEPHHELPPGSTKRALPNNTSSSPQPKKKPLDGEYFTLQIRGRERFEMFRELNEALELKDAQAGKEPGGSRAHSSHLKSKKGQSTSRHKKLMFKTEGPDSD

Turning to `Cc1occc(=O)c1O[C@@H]1O[C@H](COC(=O)CC(C)(O)CC(=O)O)[C@@H](O)[C@H](O)[C@H]1O` (some centres undefined), the activation in experiment [1] was -11.6%. For the same molecule, the Potency result in experiment [2] and in experiment [3] was “inactive” in each case.

As for `COc1cc(O)cc(/C=C/c2cccc(O)c2)c1`, in experiment [1], the activation is -8.93%. The Potency entry in experiment [2] and in experiment [3] was “inactive” throughout.

For `CC(=O)O[C@@H]1C2=C(O)C(=O)[C@](C)(OC(C)=O)C(=O)C2=CO[C@@]12O[C@@H](C)CC[C@H]2OC(C)=O`, the activation in experiment [1] was -18.3%. In addition, the Potency entry in experiment [2] and in experiment [3] was “inactive” each time.

On to `Nc1nc2c(s1)CCN(Cc1ccc(Cl)cc1)CC2`, for which the activation in experiment [1] was 19.1%. In addition, the Potency result in experiment [2] and in experiment [3] was “inactive” throughout.

With `COC(=O)C1=CO[C@@H](O[C@@H]2O[C@H](CO)[C@@H](O)[C@H](O)[C@H]2O)[C@@H]2[C@@](C)(O)[C@@H](OC(=O)/C=C/c3ccc(O)cc3)C[C@]12O`, the activation in experiment [1] is -0.763%. Further, the Potency result in experiment [2] and in experiment [3] was “inactive” each time.

`CO[C@@]12CC3[C@@H]([C@@H](O)[C@@H](OC(C)=O)C4[C@](C)(COC(C)=O)CCC[C@]34C)[C@@H](C)C1=CC(=O)O2` (some centres undefined): the activation in experiment [1] was -3.05%. The Potency entry in experiment [2] and in experiment [3] was “inactive” each time.

For `CC1CCC2C(C)(C)CC(C)(CO)C2(O)C1C(=O)O` (centres undefined), in experiment [1], the activation is 15.3%. Moreover, the Potency result in experiment [2] and in experiment [3] was “inactive” throughout.

On to `C/C(=C/CO)CC[C@H]1[C@]2(C)C[C@H](O)CC(C)(C)[C@H]2CC[C@]1(C)O`, for which the activation in experiment [1] was -9.92%. In addition, the Potency result in experiment [2] and in experiment [3] was “inactive” throughout.

On to `COC(=O)C1(O)C(OC(C)=O)CCC2C3(CC(c4ccoc4)OC3=O)C(C)=CCC21C(=O)OC` (centres undefined), for which, in experiment [1], the activation was 9.82%. Moreover, the Potency result in experiment [2] and in experiment [3] was “inactive” each time.

In the case of `C/C=C(/C)C(=O)O[C@@H]1C[C@@H](OC(=O)CC(C)C)C2(C)C3C(=O)C=C(C)C2C3C1(C)C` (some centres undefined), the activation in experiment [1] is -29%. Further, the Potency entry in experiment [2] and in experiment [3] was “inactive” each time.

In the case of `O=C1c2c(O[C@@H]3O[C@H](CO)[C@@H](O)[C@H](O)[C@H]3O)cc(O)cc2OC1(O)Cc1ccc(O)cc1` (some centres undefined), in experiment [1], the Potency is 10.4 µM (active). In addition, the Potency entry in experiment [2] and in experiment [3] was “inactive” throughout.

Regarding `Cc1ccc(-c2ncccn2)c(C(=O)N2C[C@H](COc3ccc(F)cn3)CC[C@H]2C)c1`, the activation in experiment [1] is -14.3%. Further, the Potency entry in experiment [2] and in experiment [3] was “inactive” throughout.

With `O=C(Nc1ccc(N2C(=O)[C@@H]3[C@H](C2=O)[C@@H]2C=C[C@H]3C2)c(Cl)c1)c1ccccn1`, in experiment [1], the activation is -11.7%. The Potency entry in experiment [2] and in experiment [3] was “inactive” throughout.

As to `CN1CCc2cc3c(cc2C(=O)Cc2cc4c(cc2C1)OCO4)OCO3`, the activation in experiment [1] was -8.04%. Also, the Potency entry in experiment [2] and in experiment [3] was “inactive” in each case.

For the molecule `C=C1CC2C3(C)C=CC(=O)OC(C)(C)C3CC(OC(C)=O)C2(C)C2C(=O)OC(C)C(=O)C12C` (centres undefined), the activation in experiment [1] is 15.3%. The Potency entry in experiment [2] and in experiment [3] was “inactive” each time.

Consider `O[C@@](Cc1ncc(CC2(C(F)(F)F)CC2)[nH]1)(c1ccc(-n2cccn2)cc1)C(F)(F)F`, for which, in experiment [1], the activation is -3%. In addition, the Potency result in experiment [2] and in experiment [3] was “inactive” throughout.

`O=C(Nc1ccc(-c2ccncc2)cc1)N[C@H](CO)c1ccccc1`: in experiment [1], the activation is -25.9%. Also, the Potency result in experiment [2] and in experiment [3] was “inactive” each time.

Regarding `CC1CCC2C(C)(C)[C@H](O)CC[C@]2(C)C12Cc1c(O)cc3c(c1O2)CN(C(CCC(=O)O)C(=O)O)C3=O` (some centres undefined), the activation in experiment [1] was -2.29%. Further, the Potency entry in experiment [2] and in experiment [3] was “inactive” throughout.

Regarding `C=C1C2=CC(O)C(C)C1(C)CC/C(C)=C/CCC1(C)OC1C2=O` (centres undefined), the activation in experiment [1] is 0.763%. Besides, the Potency result in experiment [2] and in experiment [3] was “inactive” throughout.

With `C=C1CCC2(OC1)OC1CC3C4CC=C5CC(O)CC(O[C@@H]6OC[C@H](OC(=O)C(O)C(C)CC)[C@H](O)[C@H]6O[C@@H]6O[C@@H](C)[C@H](O)[C@@H](O)[C@H]6O)C5(C)C4CCC3(C)C1C2C` (some centres undefined), the activation in experiment [1] is 11.6%. For the same molecule, the Potency result in experiment [2] and in experiment [3] was “inactive” each time.

As for `C/C(=C\CCC(C)C1CC(O)C2(C)C3CCC4C(C)(C)C(OC5OCC(O)C(O)C5O)CCC45CC35CC(O)C12C)C(=O)O` (centres undefined), in experiment [1], the activation is 17.6%. The Potency entry in experiment [2] and in experiment [3] was “inactive” in each case.

Turning to `COc1cc(Cc2cnc(N)nc2N)c(C(C)C)cc1OC`, in experiment [1], the activation was -15.2%. For the same molecule, the Potency result in experiment [2] and in experiment [3] was “inactive” throughout.

Take `O=C(Nc1ccccc1C(=O)Nc1ccc(CCO)cc1)c1ccc([N+](=O)[O-])cc1`: the activation in experiment [1] is -29.5%. In addition, the Potency entry in experiment [2] and in experiment [3] was “inactive” throughout.

`COC(=O)[C@H](OC(C)=O)[C@H]1C(C)(C)C(=O)[C@H]2CC3=C4CC(=O)O[C@@H](c5ccoc5)[C@]4(C)CCC3[C@@]1(C)C2=O` (some centres undefined): in experiment [1], the activation is 2.68%. The Potency entry in experiment [2] and in experiment [3] was “inactive” throughout.

Take `O=C(Nc1nnc(-c2ccc3c(c2)OCCO3)o1)C1CCCCC1`: in experiment [1], the activation was -8.33%. Besides, the Potency entry in experiment [2] and in experiment [3] was “inactive” throughout.

For `O=C1CCC(c2ccccc2)(C2CCN(Cc3ccc(I)cc3)CC2)C(=O)N1` (centres undefined), the activation in experiment [1] was 4.33%. Besides, the Potency entry in experiment [2] and in experiment [3] was “inactive” throughout.

Regarding `CC(=O)/C=C/C1(O)C(C)CC(O[C@@H]2O[C@H](CO)[C@@H](O)[C@H](O)[C@H]2O)CC1(C)C` (some centres undefined), the activation in experiment [1] is 2.68%. The Potency result in experiment [2] and in experiment [3] was “inactive” each time.

As for `COc1cc2c(cc1O)[C@H](c1ccc(O[C@@H]3O[C@H](CO)[C@@H](O)[C@H](O)[C@H]3O)c(OC)c1)[C@@H](CO)[C@](O)(CO)C2`, the activation in experiment [1] was -15.3%. For the same molecule, the Potency result in experiment [2] and in experiment [3] was “inactive” each time.
